Measurements as given in the supplement of paper PMC3414501.
Structures can show the parent of a compound that is named as a salt.

tested on: S. cerevisiae NKY1551 his4x/his4B, sporulating; assay: HIS4 meiotic recombination assay sensitivity score (z-score vs DMSO controls); higher = stronger inhibition of sporulation/recombination, active = hit call of the paper;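 active = HIS4 sensitivity z-score above 5 vs DMSO controls; inactive = score 5 or below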
Experimental: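 NIH Clinical Collection compounds were added 1:100 from stock (about 100 µM final) to S. cerevisiae. Growth: average doubling time (AvgG) over 24 h of BY4741 (wild-type) or AD1-9 (drug-efflux-pump deficient) in rich media. HIS4: the his4x/his4B heteroallelic recombination reporter strain (SK1) was sporulated 5 h with compound at 30°C, then colony density was read on -his plates after 48 h. Sensitivity score = (compound − mean of 8 DMSO controls)/SD of DMSO controls. Hit cutoffs are >2 for growth and >5 for sporulation.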

Row | SMILES | HIS4 meiotic recombination assay sensitivity score
1 | Cc1nc2ccccn2c(=O)c1CCN1CCC(C(=O)c2ccc(F)cc2)CC1 [Pirenperone] (stock concentration (mM, diluted 1:100): 10) | 2.21 (inactive)
2 | CN(C)CCOC(c1ccccc1)c1ccccc1 [Diphenhydramine hydrochloride] (stock concentration (mM, diluted 1:100): 10) | 8.82 (active)
3 | CN1CCC(=C2c3ccccc3CC(=O)c3sccc32)CC1 [Ketotifen fumarate] (stock concentration (mM, diluted 1:100): 8.9) | 2.1 (inactive)
4 | CCCCC[C@H](O)/C=C/[C@H]1[C@H](O)CC(=O)[C@@H]1CCCCCCC(=O)O [Prostaglandin E1] (stock concentration (mM, diluted 1:100): 10) | 1.5 (inactive)
5 | COc1cc(/C=C/c2ccc(O)cc2)cc(OC)c1 [Pterostilbene] (stock concentration (mM, diluted 1:100): 10) | -0.31 (inactive)
6 | CCC(=O)NS(=O)(=O)c1ccc(-c2c(-c3ccccc3)noc2C)cc1 [Parecoxib] (stock concentration (mM, diluted 1:100): 9.8) | 0.05 (inactive)
7 | CCCc1nc2c(C)cc(-c3nc4ccccc4n3C)cc2n1Cc1ccc(-c2ccccc2C(=O)O)cc1 [Telmisartan] (stock concentration (mM, diluted 1:100): 10) | -1.16 (inactive)
8 | COc1ccc(-c2cc(=O)c3c(OC)c(OC)c(OC)c(OC)c3o2)cc1OC [Nobiletin] (stock concentration (mM, diluted 1:100): 10) | 1.02 (inactive)
9 | O=C(CCCN1CC=C(n2c(=O)[nH]c3ccccc32)CC1)c1ccc(F)cc1 [Droperidol] (stock concentration (mM, diluted 1:100): 10) | -0.15 (inactive)
10 | CC(C)c1ccc2oc3nc(N)c(C(=O)O)cc3c(=O)c2c1 [Amlexanox] (stock concentration (mM, diluted 1:100): 10) | 0.07 (inactive)
11 | COc1cc(C(=O)NC2CCCNC2)cc(OC)c1OC (stereo not given) [Troxipide] (stock concentration (mM, diluted 1:100): 10.1) | -0.27 (inactive)
12 | CC(C)c1nc(CN(C)C(=O)N[C@H](C(=O)N[C@@H](Cc2ccccc2)C[C@H](O)[C@H](Cc2ccccc2)NC(=O)OCc2cncs2)C(C)C)cs1 [Ritonavir] (stock concentration (mM, diluted 1:100): 10) | -1.41 (inactive)
13 | CN(CCOc1ccc(CC2SC(=O)NC2=O)cc1)c1ccccn1 (stereo not given) [Rosigltazone hydrochloride] (stock concentration (mM, diluted 1:100): 8.2) | 2.69 (inactive)
14 | N[C@@H](C(=O)N[C@@H]1C(=O)N2C(C(=O)O)=C(CSc3cn[nH]n3)CS[C@H]12)c1ccc(O)cc1 [Seapuron] (stock concentration (mM, diluted 1:100): 8.6) | 0.57 (inactive)
15 | CC(C)/N=c1\cc2n(-c3ccc(Cl)cc3)c3ccccc3nc-2cc1Nc1ccc(Cl)cc1 [Clofazimine] (stock concentration (mM, diluted 1:100): 10) | -1.5 (inactive)
16 | CC1CCN(CCCC(=O)c2ccc(F)cc2)CC1 [Metylperon] (stock concentration (mM, diluted 1:100): 10) | 0.9 (inactive)
17 | CCOC(=O)c1ccc(OC(=O)CCCCCNC(=N)N)cc1 [Gabexate mesylate] (stock concentration (mM, diluted 1:100): 7.7) | 2.41 (inactive)
18 | CC(C)(C)NCC(O)c1ccc(O)c(CO)c1 (stereo not given) [Salbutamol sulfate] (stock concentration (mM, diluted 1:100): 9.7) | -0.65 (inactive)
19 | CCC(=O)O[C@]1(C(=O)SCF)[C@H](C)C[C@H]2[C@@H]3C[C@H](F)C4=CC(=O)C=C[C@]4(C)[C@@]3(F)[C@@H](O)C[C@@]21C [Fluticasone propionate] (stock concentration (mM, diluted 1:100): 10) | -1.24 (inactive)
20 | COc1cc(C)nc(-n2nc(C)cc2OC)n1 [Mepirizole] (stock concentration (mM, diluted 1:100): 10) | -1.87 (inactive)

Row | SMILES | HIS4 meiotic recombination assay sensitivity score
21 | CN(Cc1cnc2nc(N)nc(N)c2n1)c1ccc(C(=O)N[C@@H](CCC(=O)O)C(=O)O)cc1 [Methotrexate] (stock concentration (mM, diluted 1:100): 14.6) | 0.19 (inactive)
22 | CCOC(=O)N1CCC(=C2c3ccc(Cl)cc3CCc3cccnc32)CC1 [Loratadine] (stock concentration (mM, diluted 1:100): 10) | -1.19 (inactive)
23 | CC(C)(C)NC(=O)[C@@H]1CN(Cc2cccnc2)CCN1C[C@@H](O)C[C@@H](Cc1ccccc1)C(=O)N[C@H]1c2ccccc2C[C@H]1O [Indinavir sulphate] (stock concentration (mM, diluted 1:100): 8.6) | -1.36 (inactive)
24 | CN1CCN(C2=Nc3ccccc3Oc3ccc(Cl)cc32)CC1 [Loxapine succinate] (stock concentration (mM, diluted 1:100): 11) | 7.41 (active)
25 | CC(C)c1ccc2c(c1)c(SC(C)(C)C)c(CC(C)(C)C(=O)O)n2Cc1ccc(Cl)cc1 [Tocris-1311] (stock concentration (mM, diluted 1:100): 10) | -0.42 (inactive)
26 | CC[C@H](C)C(=O)O[C@H]1CCC=C2C=C[C@H](C)[C@H](CC[C@@H]3C[C@@H](O)CC(=O)O3)[C@H]21 [Mevastatin] (stock concentration (mM, diluted 1:100): 10) | 1.32 (inactive)
27 | CCOC(=O)[C@@]1(CCCCCCOc2ccc(Cl)cc2)CO1 [Etomoxir] (stock concentration (mM, diluted 1:100): 10) | -1.14 (inactive)
28 | CCCN[C@H]1CCc2nc(N)sc2C1 [Pramipexole] (stock concentration (mM, diluted 1:100): 10) | -2.92 (inactive)
29 | CCN(CC)CC(=O)Nc1c(C)cccc1C [Lidocaine] (stock concentration (mM, diluted 1:100): 9.6) | -2.75 (inactive)
30 | C[C@H](N[C@@H](CCc1ccccc1)C(=O)O)C(=O)N1CCC[C@H]1C(=O)O [Enalaprilat] (stock concentration (mM, diluted 1:100): 10) | -0.11 (inactive)
31 | Cc1ccsc1C(=CCCN1CCC[C@@H](C(=O)O)C1)c1sccc1C [Tiagabine hydrochloride] (stock concentration (mM, diluted 1:100): 9.1) | 5.07 (active)
32 | CNCC[C@H](Oc1cccc2ccccc12)c1cccs1 [Duloxetine hydrochloride] (stock concentration (mM, diluted 1:100): 8.9) | 7.17 (active)
33 | CNNCc1ccc(C(=O)NC(C)C)cc1 [Procarbazine hydrochloride] (stock concentration (mM, diluted 1:100): 8.6) | -1.19 (inactive)
34 | COCCCOc1ccnc(C[S+]([O-])c2nc3ccccc3[nH]2)c1C (stereo not given) [Rabeprazole] (stock concentration (mM, diluted 1:100): 10.6) | 3.07 (inactive)
35 | COc1cc([C@@H]2c3cc4c(cc3[C@@H](O[C@@H]3O[C@@H]5CO[C@@H](C)O[C@H]5[C@H](O)[C@H]3O)[C@H]3COC(=O)[C@H]23)OCO4)cc(OC)c1O [Etoposide] (stock concentration (mM, diluted 1:100): 10) | 0.11 (inactive)
36 | CC(=O)N1CCN(c2ccc(OCC3COC(Cn4ccnc4)(c4ccc(Cl)cc4Cl)O3)cc2)CC1 (stereo not given) [Ketoconazole] (stock concentration (mM, diluted 1:100): 10) | -1.74 (inactive)
37 | C[C@]12CCC(=O)C=C1CC[C@@H]1[C@@H]2CC[C@@]2(C)[C@H]1CC[C@]2(O)C(=O)CO [Cortodoxone] (stock concentration (mM, diluted 1:100): 10) | 0.86 (inactive)
38 | C=CC1=C(C(=O)O)N2C(=O)[C@@H](NC(=O)/C(=N\O)c3csc(N)n3)[C@H]2SC1 [Cefdinir] (stock concentration (mM, diluted 1:100): 10) | 0 (inactive)
39 | CCN(CC)C(=O)C1(c2ccccc2)CC1CN (stereo not given) [Milnacipran] (stock concentration (mM, diluted 1:100): 10) | -0.19 (inactive)
40 | CC=CC(=O)N(CC)c1ccccc1C [Crotamiton] (stock concentration (mM, diluted 1:100): 10.3) | 3.54 (inactive)
